The source of these data is PubChem BioAssay (EPA / NIEHS).

A structure can be active in one record and inactive in another. The source made the active and inactive calls. How the source made its calls: active means hit-call score of the fitted dose curve at least 0.9, where 1 is the maximum; inactive means score below 0.9.

The nature of this assay: CCTE_Shafer_MEA_acute_per_network_burst_spike_number_mean: CCTE's Neural Acute Assay for Average Number of Spikes in a Network Burst, Shafer Lab (AID 2284019). The protocol: CCTE_Shafer_MEA_acute assay is conducted using Axion Biosystems 48 well microelectrode array (MEA) plates and Maestro recording system. Each well of the MEA plate contains a grid of 16 microelectrodes embedded in the culture surface. Electrically active cells, such as neurons, can be cultured over the electrodes, and electrical activity in these cells can be recorded extracellularly. The spontaneous firing of neurons is captured from each electrode on a microsecond timescale providing both temporally and spatially precise data. […] The CCTE_Shafer_MEA_acute assay uses primary cultures of rat cortical neurons. As these cultures mature over time, neural networks develop functional activity and form cohesive networks in which electrical activity can be highly coordinated. Baseline 40-minute recordings are made on days post-plating 13 or 15, followed by a secondary 40-minute recording after chemical exposure.CCTE_Shafer_MEA_acute_per_network_burst_spike_number_mean is a component of the CCTE_Shafer_MEA_acute assay. It measures the average number of spikes (action potential firings) in a network burst (temporally-clustered group of spikes across multiple electrodes) as the total number of spikes in a network burst divided by the number of network bursts during a recording in a microelectrode array (MEA) using Axion Biosystems Maestro 768 channel amplifier with the AxIS adaptive spike detector. The recordings before and after chemical treatment are used to calculate a percent change in the mean number of spikes in a network burst in each well.Data from the assay component CCTE_Shafer_MEA_acute_per_network_burst_spike_number_mean was analyzed into 1 assay endpoint. This assay endpoint, CCTE_Shafer_MEA_acute_per_network_burst_spike_number_mean, was analyzed in the negative analysis fitting direction relative to DMSO as the negative control and baseline of activity. Using a type of functional reporter, gain or loss-of-signal activity can be used to understand electrical activity.
Spontaneous activity in the cortical cultures was recorded using an Axion Biosystems Maestro 768 channel amplifier and Axion Integrated Studios (AxIS) v1.8 (or later) software. The amplifier recorded from all channels simultaneously (gain = 1200 x; sampling rate = 12.5 kHz/channel): raw signals were filtered with a Butterworth band-pass filter (300-5000 Hz), which filters out slower local field potentials leaving only fast potentials, i.e., "spikes", arising from extracellular currents associated with action potentials (Pine 2006; Wheeler and Nam 2011). On-line spike detection of filtered signals was conducted with the AxIS adaptive spike detector, using a threshold of 8x the root mean squared (rms) noise on each channel. Any electrodes with rms noise levels greater than 5 uV were grounded (e.g., no data were recorded). Once grounded, an electrode was grounded for the duration of the experiment. All recordings were conducted at 37 C. Wells were deemed usable if on the day of the exposure >/= 10 electrodes were active (defined as >/= 5 spikes/min). On DIV 13 or 15, a minimum of three wells from one cortical culture preparation were treated with each compound (0.03-40 uM). Prior to recording baseline activity, each mwMEA plate was placed in the Maestro at 37 C and allowed to sit for 20 min while firing rates stabilized. Baseline activity (40 min) was recorded before the addition of each compound. An additional 40 min of spontaneous activity was recorded in the presence of each compound. Changes in network parameters relative to baseline were assessed following compound treatment.
On to `CC1(C)[C@@H](C=C(Cl)Cl)[C@@H]1C(=O)O[C@@H](C#N)c1ccc(F)c(Oc2ccccc2)c1`, for which the AC50 is 1280 nM (active).
`CP(=O)(O)CC[C@H](N)C(=O)O`: the result was inactive.
On the same count and under the same terms, as for `C#CCN(C)[C@H](C)Cc1ccccc1`, the entry is “inactive”.
In the case of `Cc1ccc(OP(=O)(Oc2ccc(C)cc2)Oc2ccc(C)cc2)cc1` (tested in a mixture with another compound), the AC50 is 3400 nM (active).
For `CC1(C)[C@H](C(=O)O[C@H](C#N)c2cccc(Oc3ccccc3)c2)[C@@H]1C=C(Br)Br`, the AC50 is 1500 nM (active).
Regarding `CCCC[N+](CCCC)(CCCC)CCCC`, the outcome was inactive.
Regarding `O=[N+]([O-])O`, the call was inactive and the AC50 is 3 nM (active).
On to `O=c1c2ccccc2c(=O)c2c1cc(Cl)c1[nH]c3c([nH]c12)c(Cl)cc1c(=O)c2ccccc2c(=O)c13`, for which the result was inactive.
Take `CP(=O)(O)CCC(N)C(=O)O` (stereo unspecified): the compound was called inactive.
Still for that read-out and setting: as for `[Cd+2].[Cl-].[Cl-]`, the entry is “inactive”.
Still for that read-out and setting: as for `CC1(C)[C@H](C=C(Cl)Cl)[C@@H]1C(=O)O[C@@H](C#N)c1cccc(Oc2ccccc2)c1`, the entry is “inactive”; as for `Oc1ccc(C2(c3ccc(O)cc3)c3ccccc3-c3ccccc32)cc1`, “inactive”; as for `c1cc[n+]2c(c1)-c1cccc[n+]1CC2`, “inactive”.
On the same count and under the same terms, as for `O=C(O)CNCP(=O)(O)O`, the entry is “inactive”.
As to `COc1ccc(CO)cc1`, the AC50 was 25400 nM (active).
